Drawing on PubChem BioAssay, this text covers composite z-score and z-score for six compounds.

Activity calls are given as the source filed them.

Assay [1] is described as follows: small molecules captured by biotinylated probe aFSTL3 – biochemical, small-molecule microarray, fluorescence 635/667, stem cell growth factor project, primary screen (AID 1064).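 Note: measures binding of the biotinylated anti-FSTL3 antibody to printed compounds.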 The note with it: higher = more signal.
The nature of assay [2]: binders from COS7 lysate, DM2A8 probe, primary screen, torsin A project, cell lysate, small-molecule microarray, fluorescence 635/667 (AID 1065). The note with it: higher = more signal, COS7 lysate expressing mutant human TOR1A.
Assay [3] in a line: small molecules captured by biotinylated probe aFGF2 – biochemical, small-molecule microarray, fluorescence 635/667, stem cell growth factor project, primary screen (AID 1067).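 Note: measures binding of biotinylated aFGF2 protein to printed compounds on slides; z-score merges feature fluorescence and signal-to-noise across triplicate slides.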 The note with it: higher = more signal.
The nature of assay [4]: small molecules captured by biotinylated probe aFGF10 – biochemical, small-molecule microarray, fluorescence 635/667, stem cell growth factor project, primary screen (AID 1071).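 Note: score merges 667 nm spot intensity and signal to noise from triplicate slides.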 The note with it: higher = more signal.
For assay [5], the target named is Neurogenic locus notch homolog protein 2 (Homo sapiens) (UniProt Q04721). As to the kind of experiment: small molecules binding Notch2 protein – biochemical, small-molecule microarray, 635 nm fluorescence, stem cell growth factors, primary screen (AID 1073). Particulars: higher = more signal.
Assay [6] deals with Pro-neuregulin-1, membrane-bound isoform (Homo sapiens) (UniProt Q02297). Description: small molecules binding neuregulin-1 protein – biochemical, small-molecule microarray, fluorescence 635/667, psychiatric disease protein project, primary screen (AID 1075).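 Note: score combines 667 nm spot fluorescence with signal to noise.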 The note with it: NRG1 binding, 635 nm fluorescence, higher = more signal.
Sequence of Pro-neuregulin-1, membrane-bound isoform (Homo sapiens) (Q02297 whole entry, looked up, the tested form may be a part, canonical isoform): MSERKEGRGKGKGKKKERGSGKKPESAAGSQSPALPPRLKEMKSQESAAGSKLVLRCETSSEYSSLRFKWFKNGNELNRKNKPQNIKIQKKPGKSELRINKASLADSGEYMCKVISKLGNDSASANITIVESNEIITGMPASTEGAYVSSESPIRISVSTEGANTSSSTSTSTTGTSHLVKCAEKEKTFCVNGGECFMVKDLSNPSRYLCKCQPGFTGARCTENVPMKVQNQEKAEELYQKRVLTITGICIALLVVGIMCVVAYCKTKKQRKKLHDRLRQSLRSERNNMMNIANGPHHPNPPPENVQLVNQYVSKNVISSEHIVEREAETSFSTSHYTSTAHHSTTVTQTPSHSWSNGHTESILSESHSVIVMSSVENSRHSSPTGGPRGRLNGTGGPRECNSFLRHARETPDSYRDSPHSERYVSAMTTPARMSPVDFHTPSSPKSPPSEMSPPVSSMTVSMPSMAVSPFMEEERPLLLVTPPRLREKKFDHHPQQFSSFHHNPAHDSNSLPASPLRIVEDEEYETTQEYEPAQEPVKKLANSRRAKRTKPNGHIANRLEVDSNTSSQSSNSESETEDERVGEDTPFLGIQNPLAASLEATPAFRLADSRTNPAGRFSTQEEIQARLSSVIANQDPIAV
Assay [7] concerns Neuregulin-1 EGF-like domain. Description: small molecules binding NRG1 EGF domain – biochemical, small-molecule microarray, 635 nm fluorescence, primary screen (AID 1081).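 Note: binding of the protein to compounds printed on small-molecule microarray slides.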 Particulars: higher = more signal.
A short description of assay [8]: FRG1 expression reporter modulators in myotubes – cell-based, C2C12 myotubes, firefly/Renilla luciferase, luminescence, FRG1 inhibition for FSHD, primary screen (AID 1084). Particulars: FRG1 promoter luciferase, higher = more signal, called active from +8 up or from −8 down.
Assay [9] can be described thus: small molecules captured by biotinylated probe aFST – biochemical, small-molecule microarray, fluorescence 635/667, stem cell growth factor project, primary screen (AID 1086).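 Note: score merges 667 nm fluorescence with signal-to-noise of each printed compound spot.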 Particulars: higher = more signal.
Assay [10] is described as follows: binders of probe aHhip on microarray, primary screen, stem cell growth factor project, biochemical, small-molecule microarray, fluorescence 635/667 (AID 1087).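 Note: score merges spot fluorescence at 667nm with spot signal to noise ratio.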 Particulars: higher = more signal.
Assay [11] deals with PRMT1 (protein arginine N-methyltransferase 1). As to the kind of experiment: small molecules binding arginine methyltransferase PRMT1 – biochemical, small-molecule microarray, 635 nm fluorescence, primary screen (AID 1088).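 Note: binding of Prmt1 protein to compounds spotted on small-molecule microarray slides.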 Particulars: higher = more signal.
Assay [12] can be described thus: growth effects on S. cerevisiae YJM789 – YJM789 clinical isolate, OD600, 24 h, basal, primary screen (AID 1089).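 Note: growth of clinical yeast isolate S. cerevisiae YJM 789 seeded 1000 cells per well; test concentration not given here.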 The note with it: higher = more signal, called active from +8 up or from −8 down.
A short description of assay [13]: S. pombe growth modifiers, basal conditions – strain 972, OD600, 24 h, no modulator, primary screen (AID 1090).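 Note: basal condition with compound alone and no growth modifier present; test concentration not given here.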 The note with it: S. pombe 972 growth, higher = more signal, called active from +8 up or from −8 down.
A short description of assay [14]: budding yeast growth modifiers under rapamycin – strain BY4716, OD600, 96 h, primary screen (AID 1091). Note: test concentration not given here. The note with it: S. cerevisiae BY4716 + rapamycin, higher = more signal, called active from +8 up or from −8 down.
For assay [15], the target named is Torsin-1A-interacting protein 2 (Homo sapiens) (UniProt Q8NFQ8). Description: small molecules binding lysate-expressed LULL1 – cell lysate, human LULL1 lysate, 635/667 nm fluorescence, primary screen (AID 1092).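 Note: probe is lysate of COS7 cells overexpressing human LULL1; score merges per-feature 667 nm fluorescence with signal-to-noise.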 The note with it: small-molecule microarray, hLULL1 lysate binding, 635 nm fluorescence; higher = more signal.
Sequence of Torsin-1A-interacting protein 2 (Homo sapiens) (Q8NFQ8 whole entry, looked up): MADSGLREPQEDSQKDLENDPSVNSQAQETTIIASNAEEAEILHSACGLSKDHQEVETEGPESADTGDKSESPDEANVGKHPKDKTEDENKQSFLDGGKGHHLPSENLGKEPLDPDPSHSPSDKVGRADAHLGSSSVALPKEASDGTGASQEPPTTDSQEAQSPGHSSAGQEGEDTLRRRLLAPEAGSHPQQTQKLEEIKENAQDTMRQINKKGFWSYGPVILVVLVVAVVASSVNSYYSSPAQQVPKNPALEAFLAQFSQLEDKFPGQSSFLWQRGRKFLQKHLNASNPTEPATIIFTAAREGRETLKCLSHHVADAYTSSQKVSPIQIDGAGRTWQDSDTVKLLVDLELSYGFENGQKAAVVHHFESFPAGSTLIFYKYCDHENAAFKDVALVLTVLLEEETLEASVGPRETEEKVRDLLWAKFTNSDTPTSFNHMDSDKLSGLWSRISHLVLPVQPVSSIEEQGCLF
Assay [16] can be described thus: optical density change of DRC41 E. coli – strain DRC41, OD650, 24 h, E. coli filamentation project, primary screen (AID 1093).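 Note: MC1000 strain lacking acrAB efflux and sulA so SOS filamentation is blocked; test concentration not given here.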 The note with it: E. coli DRC41 growth, higher = more signal, called active from +8 up or from −8 down.
Assay [17] is described as follows: probe aLefty2 binding to arrayed compounds – biochemical, biotinylated probe, 635/667 nm fluorescence, primary screen (AID 1094).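 Note: score merges spot fluorescence near 667 nm with spot signal-to-noise ratio.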 Particulars: small-molecule microarray, higher = more signal.
Assay [18] deals with Noggin (protein binding on small-molecule microarray). As to the kind of experiment: small molecules binding Noggin protein – biochemical, 635/667 nm fluorescence, primary screen (AID 1095).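 Note: score merges 667 nm feature fluorescence with signal to noise over triplicate slides.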 The note with it: 635 nm fluorescence, higher = more signal.
In assay [19] the target is Neurogenic locus notch homolog protein 3 (Homo sapiens) (UniProt Q9UM47). Description: small molecules binding NOTCH3 protein – biochemical, 635/667 nm fluorescence, primary screen (AID 1096). Particulars: small-molecule microarray, 635 nm fluorescence, higher = more signal.
Sequence of Neurogenic locus notch homolog protein 3 (Homo sapiens) (Q9UM47 whole entry, looked up): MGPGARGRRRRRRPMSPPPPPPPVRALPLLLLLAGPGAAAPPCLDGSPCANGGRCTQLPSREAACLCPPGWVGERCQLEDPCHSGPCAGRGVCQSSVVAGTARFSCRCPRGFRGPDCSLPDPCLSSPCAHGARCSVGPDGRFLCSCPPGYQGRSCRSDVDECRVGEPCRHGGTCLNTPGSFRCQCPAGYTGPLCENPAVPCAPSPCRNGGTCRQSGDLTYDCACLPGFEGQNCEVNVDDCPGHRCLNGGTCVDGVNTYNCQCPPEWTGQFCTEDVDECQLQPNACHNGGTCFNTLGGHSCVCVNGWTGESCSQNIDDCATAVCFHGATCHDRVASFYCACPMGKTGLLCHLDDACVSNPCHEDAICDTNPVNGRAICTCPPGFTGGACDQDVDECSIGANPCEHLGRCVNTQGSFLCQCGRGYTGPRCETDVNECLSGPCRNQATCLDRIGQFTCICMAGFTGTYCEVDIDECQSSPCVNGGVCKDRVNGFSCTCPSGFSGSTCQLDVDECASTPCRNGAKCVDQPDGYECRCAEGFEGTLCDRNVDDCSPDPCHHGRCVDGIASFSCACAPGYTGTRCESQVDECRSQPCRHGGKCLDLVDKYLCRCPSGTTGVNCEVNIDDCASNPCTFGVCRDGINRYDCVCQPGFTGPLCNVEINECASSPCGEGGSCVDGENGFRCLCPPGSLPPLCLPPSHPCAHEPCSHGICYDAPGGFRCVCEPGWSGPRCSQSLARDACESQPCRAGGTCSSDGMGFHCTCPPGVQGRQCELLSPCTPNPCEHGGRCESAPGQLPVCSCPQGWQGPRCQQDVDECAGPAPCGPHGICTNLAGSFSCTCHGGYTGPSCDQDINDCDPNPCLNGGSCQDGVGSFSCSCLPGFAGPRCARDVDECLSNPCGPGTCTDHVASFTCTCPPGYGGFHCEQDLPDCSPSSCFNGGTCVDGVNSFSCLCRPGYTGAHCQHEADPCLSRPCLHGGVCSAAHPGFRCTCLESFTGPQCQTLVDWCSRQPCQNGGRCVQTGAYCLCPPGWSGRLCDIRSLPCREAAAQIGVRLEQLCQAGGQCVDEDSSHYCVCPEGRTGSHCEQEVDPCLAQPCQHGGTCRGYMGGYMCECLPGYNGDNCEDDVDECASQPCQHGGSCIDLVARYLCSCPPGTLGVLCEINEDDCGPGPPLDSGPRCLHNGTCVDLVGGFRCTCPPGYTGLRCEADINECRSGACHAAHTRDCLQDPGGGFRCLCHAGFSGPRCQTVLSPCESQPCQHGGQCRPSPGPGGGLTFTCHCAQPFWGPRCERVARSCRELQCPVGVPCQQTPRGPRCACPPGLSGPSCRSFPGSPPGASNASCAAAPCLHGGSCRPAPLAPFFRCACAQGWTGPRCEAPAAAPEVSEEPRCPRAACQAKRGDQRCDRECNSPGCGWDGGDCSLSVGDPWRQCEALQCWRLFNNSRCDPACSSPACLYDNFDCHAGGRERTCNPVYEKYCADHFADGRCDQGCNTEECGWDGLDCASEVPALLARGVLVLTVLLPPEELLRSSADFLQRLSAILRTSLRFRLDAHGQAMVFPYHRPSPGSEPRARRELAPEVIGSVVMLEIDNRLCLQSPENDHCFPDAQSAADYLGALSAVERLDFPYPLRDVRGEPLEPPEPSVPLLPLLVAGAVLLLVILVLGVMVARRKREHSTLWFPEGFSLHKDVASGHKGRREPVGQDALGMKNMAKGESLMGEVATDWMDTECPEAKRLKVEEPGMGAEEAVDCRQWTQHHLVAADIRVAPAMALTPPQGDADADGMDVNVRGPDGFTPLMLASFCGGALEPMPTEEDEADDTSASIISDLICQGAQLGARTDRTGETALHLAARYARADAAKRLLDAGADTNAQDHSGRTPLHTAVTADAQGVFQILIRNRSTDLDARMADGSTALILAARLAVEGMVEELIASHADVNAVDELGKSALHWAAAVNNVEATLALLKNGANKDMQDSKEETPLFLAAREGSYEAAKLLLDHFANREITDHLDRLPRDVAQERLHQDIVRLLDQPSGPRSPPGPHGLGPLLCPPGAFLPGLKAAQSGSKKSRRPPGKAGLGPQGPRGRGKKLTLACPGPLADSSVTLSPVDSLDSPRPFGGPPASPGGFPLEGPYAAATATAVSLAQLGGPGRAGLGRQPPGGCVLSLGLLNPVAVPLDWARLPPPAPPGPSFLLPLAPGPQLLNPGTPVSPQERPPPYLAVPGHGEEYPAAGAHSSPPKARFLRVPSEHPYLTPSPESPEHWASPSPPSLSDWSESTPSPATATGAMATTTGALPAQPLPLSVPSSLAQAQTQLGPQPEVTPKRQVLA
Assay [20] is described as follows: probe aEGFR binding to arrayed compounds – biochemical, biotinylated probe, 635/667 nm fluorescence, primary screen (AID 1097).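 Note: probe is a biotinylated anti-EGFR antibody binding compounds printed on slides; score combines fluorescence near 667 nm and signal to noise of each spot.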 Particulars: small-molecule microarray, higher = more signal.

Turning to `C=CCC(OC(C)=O)[C@@H]1[C@@H](N(Cc2cc3ccccc3o2)C(=O)c2cccc3ccccc23)c2cc(OCCCO)ccc2N1C(=O)c1ccc(-c2ccccc2)cc1` (stereo not given in full), the composite z-score in [1] was 0.118; in assay [2] it was -0.203; in [3] it was -0.108; in assay [4], 0.0904; in [5], 0.0918; in [6] it was 0.142. The composite z-score in assay [7] was -0.164; in [9], 0.101; in [10] it was -0.137; in assay [11], -0.101; in [15], 0.581; in [17], -0.0674. Further, the composite z-score in assay [18] was 0.293; in assay [19] it was -0.527; in [20], 0.0969. In addition, the z-score in [8] was -0.408 (inactive); in assay [12] it was 0.109 (inactive); in [13], -0.847 (inactive); in [14], 0.0344 (inactive); in assay [16] it was 1.78 (inactive).

Consider `CC1CC/C=C\[C@H]2OC34C=CCN(Cc5ccccc5)C(=O)[C@H]3N(CCCO)C(=O)[C@@H]4C2C(=O)O1` (stereo not given in full), for which the composite z-score in [1] was 0.291; in assay [2] it was 0.141; in assay [3] it was -0.118; in [4], -0.365; in assay [5] it was -0.557; in assay [6] it was 0.909. Moreover, the composite z-score in assay [7] was 1.48; in [9], -0.662; in assay [10] it was -0.0645; in assay [11], 0.398; in assay [15] it was 1.97; in assay [17], -0.254. Besides, the composite z-score in [18] is -1.12; in [19] it was -0.106; in [20], -0.283. Moreover, the z-score is 0.242 (inactive) in [8]; -1.7 (inactive) in [12]; -1.25 (inactive) in assay [13]; -0.807 (inactive) in assay [14]; 0.56 (inactive) in [16].

For `NC(=O)NCC#Cc1ccc2c(c1)[C@]1(C(=O)N2)[C@H](C(=O)Nc2nc3ccccc3s2)[C@H]2C(=O)O[C@H](c3ccccc3)[C@H](c3ccccc3)N2[C@@H]1c1ccccc1OCCO`, the composite z-score in assay [1] was 1.85; in [2], 0.407; in assay [3] it was 0.0863; in [4] it was 1.01; in [5], 1.03; in [6] it was 1.57. Besides, the composite z-score is 0.406 in assay [7]; 1.39 in assay [9]; -0.0478 in [10]; 1.54 in assay [11]; 3.85 in [15]; -0.351 in assay [17]. Moreover, the composite z-score in assay [18] stood at 1.61; in assay [19], 1.06; in assay [20], 0.506. The z-score in [8] is 1.62 (inactive); in assay [12], 1.17 (inactive); in [13], 1.33 (inactive); in assay [14] it was 3.48 (inactive); in assay [16], 1.5 (inactive).

Regarding `C=C(CCCC)/C(=C/C[C@@H](OC(C)=O)c1ccc(OCCO)cc1)c1cnc2ccccc2c1`, the composite z-score in [1] is 0.0374; in [2] it was 0.372; in assay [3] it was -0.0598; in assay [4], 0.242; in assay [5], 0.913; in assay [6], 0.952. Also, the composite z-score in [7] is 1.01; in [9], -0.156; in [10] it was -0.0618; in [11], 1.56; in assay [15], 2.01; in assay [17] it was -0.132. Further, the figures for the composite z-score in [18], in assay [19] and in [20] were 0.542, 0.857 and 0.0507, respectively. In addition, the z-score is -1.51 (inactive) in assay [8]; 0.273 (inactive) in [12]; -1.44 (inactive) in assay [13]; -0.245 (inactive) in [14]; 0.796 (inactive) in assay [16].

As for `COc1ccc(CCNC(=O)[C@@]2(Sc3ccc(C)cc3)CC(=O)N(C(C)C)[C@@H]2c2ccc(CO)cc2I)cc1`, the composite z-score in [1] was -0.0354; in [2] it was -0.566; in assay [3], 0.0376; in assay [4] it was -0.341; in [5], -0.83; in assay [6], -0.387. The composite z-score in assay [7] was 0.31; in [9] it was 0.238; in [10], -0.511; in [11], 0.163; in [15], 0.468; in assay [17] it was -0.183. For the same compound, the composite z-score in assay [18] is -0.778; in assay [19] it was -0.343; in [20], -0.189. Besides, the z-score was -0.132 (inactive) in assay [8]; -0.971 (inactive) in assay [12]; -0.693 (inactive) in assay [13]; 0.706 (inactive) in [14]; -0.236 (inactive) in assay [16].

Take `C=CC[C@]1(C(=O)NCCCOC)N=C(c2ccc(OCCCO)cc2)O[C@H]1c1ccccc1CN=[N+]=[N-]`: the composite z-score in assay [1] was 1.07; in assay [2], 0.717; in [3], -0.0981; in [4] it was 0.807; in assay [5], 1.49; in [6] it was 1.3. Further, the composite z-score in [7] came out at 1.08; in assay [9] it was 0.952; in assay [10] it was 0.335; in assay [11], 1.13; in assay [15], 3.15; in assay [17], 0.248. Also, the composite z-score came out at 0.102 in assay [18], 0.854 in assay [19] and 0.286 in assay [20]. The z-score in [8] is 0.373 (inactive); in [12], -1.5 (inactive); in [13] it was 0.998 (inactive); in assay [14], -1.71 (inactive); in assay [16], -0.483 (inactive).
